Inconclusive results are not listed. Activity calls are given as the source filed them. The call rests on the fitted dose curve; in most records, active means well fitted curve in the direction sought with a large enough effect; inconclusive means small, poorly fitted or top-dose-only effect, or another doubt; inactive means no such curve, though single readings can be large or run the other way.
System: Zika virus NS2B-NS3 protease (linked)
Assay: Optimization screen NINDS AMC qHTS for Zika virus inhibitors: Linked NS2B-NS3 protease assay
Details: recombinant linked NS2B-NS3 protease, AMC fluorogenic substrate; series mostly up to 52.5 µM
Source text: Avindra Nath, Ph.D., National Institute of Neurological Disorders and Stroke (NINDS), Bethesda, MD
Radhakrishnan Padmanabhan, Ph.D., Georgetown University (GU), Washington D.C.
Zika Virus causes congenital defects, including microcephaly and is associated with Guillain-Barre syndrome, eningoencephalitis and myelitis in infected adult. […] Using a target-based approach, we hope to establish a screening paradigm to uncover novel, cell-active NS2B-NS3 protease (Zika Virus) specific inhibitors from NCATS' collection of small molecules using qHTS.
Four assay panel was created to identify potential Zika Virus inhibitors. Namely, (1) GU unlinked NS2B-NS3 AMC tagged protease qHTS, (2) GU unlinked NS2B-NS3 Rhodamine tagged protease qHTS, (3) NINDS linked NS2B-NS3 AMC tagged protease qHTS, (4) NINDS linked NS2B-NS3 Rhodamine tagged protease qHTS. Active compounds were re-acquired and re-screened to confirm inhibition. Inhibitors were further screened against various confirmatory and counterscreens in dose response format.
Early Translation Branch (ETB)
National Center for Advancing Translational Sciences (NCATS), Rockville, MD
National Institute of Health (NIH), Bethesda, Maryland
For the linked assay, Nath lab (NINDS) provided the purified linked NS2B-NS3 protease which is consists of hydrophilic domain of NS2B linked to the NS3 protease domain by a flexible (-GGGGSGGGG-) linker. Control compound aprotinin is obtained from Thermo Scientific (#78432; Waltham, Massachusetts). NS2B-NS3 AMC substrate (Bz-Nle-Lys-Arg-Arg-AMC; Nle-KRR-AMC) purchased from Bachem (#I-1995; Torrance, CA). Ac-VKTGKR-AMC purchased from Genscript or Bachem, Ac-FAAGKR-AMC purchased from Genscript, Ac-GLVKRR-AMC purchased from Genscript, Ac-LKKR-AMC purchased from Genscript.
NINDS AMC linked NS2B-NS3 protease qHTS protocol:
Briefly, 3 microL of Zika virus linked NS2B-NS3 protease (1 nM for linked final concentration), in assay buffer (10 mM Tris-HCl pH 8.0 with 0.01% Tween 20) was dispensed into a 1,536-well solid-bottom black plate (Greiner Bio One, Monroe, NC). Twenty-three nL of compounds (final concentration range 7.28 nM to 114 microM) or control Aprotinin (final concentration range 3.47 nM to 114 microM) were transferred via Wako Pin-tool (Wako Automation, Richmond, VA). Samples were incubated (room temperature, protected from light) for 15 minutes followed by a 1 microL AMC substrate addition of (final concentration of 10 microM; Km = 18.3 µM). Plates were then read immediately on a ViewLux High-throughput CCD imager (PerkinElmer, Waltham, MA) equipped with standard UV fluorescence optics (340(30) nm excitation, 450(20) nm emission) then incubated (room temperature, protected from light) for 15 minutes (~20% conversion). The change in fluorescence intensity over the 15-minute reaction period was normalized against no-inhibitor and no-enzyme controls and the resulting percent inhibition data were fitted to a 4-parameter Hill equation. Aprotinin was used as the intraplate control.

Row | Compound | outcome
1 | C=CCN1CCC2(C)c3cc(O)ccc3CC1C2C (stereo unspecified) | inactive
2 | C[C@@H]1[C@@H]2Cc3ccc(O)cc3[C@@]1(C)CCN2CC1CC1 | inactive
3 | C[C@@H]1O[C@@H](O[C@H]2C[C@@H](O)[C@]3(CO)C4C(CC[C@]3(O)C2)[C@@]2(O)CC[C@H](C3=CC(=O)OC3)[C@@]2(C)C[C@H]4O)[C@H](O)[C@H](O)[C@H]1O (stereo partly specified) | inactive
4 | CC(C)OC(=O)Nc1ccccc1 | inactive
5 | C[C@@H]1[C@@H]2Cc3ccc(O)cc3[C@@]1(C)CCN2CCc1ccccc1 | inactive
6 | COC1C(O)C(C)O[C@@H](OC2CC[C@@]3(C)C4CC[C@]5(C)C(C6=CC(=O)OC6)CC[C@@]5(O)C4CC[C@@H]3C2)C1O (stereo partly specified) | inactive
7 | C=CCN1CC[C@]23CCCCC2[C@H]1Cc1ccc(O)cc13 (stereo partly specified) | inactive
8 | C[C@@H]1O[C@@H](O[C@H]2C[C@@H](O)[C@]3(CO)[C@H]4[C@H](O)C[C@]5(C)[C@@H](C6=CC(=O)OC6)CC[C@]5(O)[C@@H]4CC[C@]3(O)C2)[C@H](O)[C@H](O)[C@H]1O | inactive
9 | Cc1ccc2c(c1)[C@]13CCCC[C@@H]1[C@H](C2)N(C)CC3 | inactive
10 | CC[C@H](C)[C@H]1O[C@]2(C=C[C@@H]1C)C[C@@H]1C[C@@H](C/C=C(\C)[C@@H](O[C@H]3C[C@H](OC)[C@@H](O[C@H]4C[C@H](OC)[C@@H](O)[C@H](C)O4)[C@H](C)O3)[C@@H](C)/C=C/C=C3\CO[C@@H]4[C@H](O)C(C)=C[C@@H](C(=O)O1)[C@]34O)O2 | inactive
11 | C[C@H]1O[C@@H](O[C@H]2[C@@H](O)C[C@H](O[C@H]3[C@@H](O)C[C@H](O[C@H]4CC[C@@]5(C)[C@H](CC[C@@H]6[C@@H]5CC[C@]5(C)[C@@H](C7=CC(=O)OC7)CC[C@]65O)C4)O[C@@H]3C)O[C@@H]2C)C[C@H](O)[C@@H]1O | inactive
12 | C[C@H]1O[C@@H](O[C@H]2[C@@H](O)C[C@H](O[C@H]3[C@@H](O)C[C@H](O[C@H]4CC[C@]5(C)C6CC[C@]7(C)[C@@H](C8=CC(=O)OC8)CC[C@]7(O)C6CC[C@@H]5C4)O[C@@H]3C)O[C@@H]2C)C[C@H](O)[C@@H]1O (stereo partly specified) | inactive
13 | CC1O[C@@H](O[C@@H]2C(O)C[C@H](O[C@@H]3C(O)C[C@@H](OC4CC[C@@]5(C)C6CC[C@]7(C)C(C8=CC(=O)OC8)CC[C@@]7(O)C6CC[C@@H]5C4)OC3C)OC2C)CC(O)[C@H]1O (stereo partly specified) | inactive
14 | C[C@H]1O[C@@H](O[C@H]2[C@@H](O)C[C@@H](O[C@H]3[C@@H](O)C[C@H](O[C@H]4CC[C@@]5(C)[C@H](CC[C@@H]6[C@@H]5CC[C@]5(C)[C@@H](C7=CC(=O)OC7)CC[C@]65O)C4)O[C@@H]3C)O[C@@H]2C)C[C@H](O)[C@@H]1O | inactive
15 | CC(C)=CCN1CC[C@@]2(C)c3cc(O)ccc3C[C@@H]1[C@@H]2C | inactive
16 | CO[C@H]1[C@@H](O)CC(OC2[C@@H](O)CC(OC3[C@@H](O)C[C@H](OC4CC[C@@]5(C)C(CCC6C5CC(O)[C@]5(C)[C@H](C7=CC(=O)OC7)CCC65O)C4)O[C@@H]3C)O[C@@H]2C)O[C@@H]1C (stereo partly specified) | inactive
17 | CN1CC[C@@]23CCCCC2C1Cc1ccc(O)cc13 (stereo partly specified) | inactive
18 | C=CCN1CCC2(C)c3cc(O)ccc3C[C@H]1[C@H]2C | inactive
19 | CC1OC(O[C@H]2C[C@@H](O)[C@]3(CO)[C@H]4[C@H](O)C[C@]5(C)[C@@H](C6=CC(=O)OC6)CC[C@]5(O)[C@@H]4CC[C@]3(O)C2)C(O)C(O)C1O (stereo partly specified) | inactive
20 | CN1CC[C@@]23CCCC[C@@H]2[C@@H]1Cc1ccc(O)cc13 | inactive
21 | C[C@H]1[C@H]2Cc3ccc(O)cc3[C@]1(C)CCN2CCc1ccccc1 | inactive
